Laboratory results taken from PubChem BioAssay (NCI).
Several values for one entry are separate records, joined by “and”; a condition that tells them apart may be missing. Equal values may be shown once. This is part of a sample that, as a whole, favours compounds with a hit. Of some 79,000 tested, about 15% had one in any assay. Some compounds were tested as several samples or in several runs, with calls that do not always agree. Activity calls are given as the source filed them. Rule as the data show it: active = growth inhibition above about 70%; inactive = the rest.

Columns and labels:
[1] = NCI Yeast Anticancer Drug Screen. Data for the mlh1 strain (AID 171);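 also: 0% = growth of vehicle-treated control cultures of the same strain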; conditions: S. cerevisiae mlh1 strain growth inhibition, stronger effect = higher value
Method in brief: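 Compounds are applied to a genetically altered yeast strain, and its growth is compared with that of vehicle-treated cultures to give percent inhibition.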

[2] = NCI Yeast Anticancer Drug Screen. Data for the sgs1 strain (AID 173);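 also: 0% = growth of vehicle-only control cultures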; conditions: S. cerevisiae sgs1 mutant, stronger effect = higher value
Method in brief: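 Compounds applied to genetically altered yeast; growth compared with vehicle-treated cultures to give % inhibition.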

[3] = NCI Yeast Anticancer Drug Screen. Data for the mlh1 rad18 strain (AID 175); conditions: S. cerevisiae mlh1 rad18 strain growth inhibition, stronger effect = higher value
Method in brief: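 Cells of a genetically altered yeast strain, deficient in DNA damage repair, were treated with compound. Their growth was then compared with that of vehicle-treated cultures to give inhibition.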

[4] = NCI Yeast Anticancer Drug Screen. Data for the rad18 strain (AID 177); conditions: S. cerevisiae rad18 mutant growth inhibition, stronger effect = higher value
Method in brief: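 Compounds are applied to a repair-deficient yeast strain, and growth is compared with that of vehicle-treated cultures to give percent inhibition.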

[5] = NCI Yeast Anticancer Drug Screen. Data for the rad52 strain (AID 147);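 also: 0% = growth of vehicle-treated control cultures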; conditions: S. cerevisiae rad52 mutant growth inhibition, stronger effect = higher value
Method in brief: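 DNA repair-defective yeast; compound exposure; growth scored against vehicle controls.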

[6] = NCI Yeast Anticancer Drug Screen. Data for the wt1 strain (AID 149);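 also: 0% = growth of vehicle-treated wt1 cultures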; conditions: S. cerevisiae wt1 strain (SPY 50644) growth inhibition, stronger effect = higher value
Method in brief: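 Each compound is tested on wt1 yeast and the loss of growth versus vehicle gives the inhibition value.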

[7] = NCI Yeast Anticancer Drug Screen. Data for the rad50EPP+ strain (AID 151);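 also: 0% = growth of vehicle-treated control cultures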; conditions: S. cerevisiae rad50 mutant strain, stronger effect = higher value
Method in brief: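 rad50EPP+ yeast treated with test compounds. Readout: growth vs vehicle control.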

[8] = NCI Yeast Anticancer Drug Screen. Data for the mgt1 strain (AID 153); conditions: S. cerevisiae mgt1 mutant growth inhibition, stronger effect = higher value
Method in brief: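 Growth inhibition relative to vehicle controls was scored for the mgt1 yeast strain after compound exposure.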

[9] = NCI Yeast Anticancer Drug Screen. Data for the rad50 strain (AID 155);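 also: 0% = growth of vehicle-only cultures of the same strain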; conditions: S. cerevisiae rad50 strain growth inhibition, stronger effect = higher value
Method in brief: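 Vehicle-treated cultures provide the reference for the growth inhibition reported for compound-exposed, repair-deficient yeast.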

[10] = NCI Yeast Anticancer Drug Screen. Data for the mec2-1 strain (AID 157); conditions: S. cerevisiae mec2-1 strain, stronger effect = higher value
Method in brief: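 Growth inhibition is read against vehicle-treated controls after compound exposure of the mec2-1 yeast strain, which is defective in DNA damage repair or cell cycle control.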

[11] = NCI Yeast Anticancer Drug Screen. Data for the sgs1 mgt1 strain (AID 161);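 also: 0% = growth of cultures given vehicle only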; conditions: S. cerevisiae sgs1 mgt1 strain, stronger effect = higher value
Method in brief: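 Yeast cells carrying a defined DNA-repair defect were exposed to test compounds. Growth inhibition was measured relative to vehicle-treated controls.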

[12] = NCI Yeast Anticancer Drug Screen. Data for the CLN2oe strain (AID 163);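 also: 0% = growth of vehicle-only control cultures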; conditions: S. cerevisiae CLN2oe strain, stronger effect = higher value
Method in brief: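 Compound-treated yeast; growth vs vehicle ctrl = % inhibition. Genetically altered strain (cell-cycle control).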

[13] = NCI Yeast Anticancer Drug Screen. Data for the cln2 rad14 strain (AID 165);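 also: 0% = growth equal to vehicle treated cultures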; conditions: S. cerevisiae cln2 rad14 strain, stronger effect = higher value
Method in brief: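 Growth inhibition, relative to vehicle-treated controls, is the read-out. The test organism is a yeast strain with defined genetic alterations, cln2 rad14.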

[14] = NCI Yeast Anticancer Drug Screen. Data for the bub3 strain (AID 167); conditions: S. cerevisiae bub3 mutant strain, stronger effect = higher value
Method in brief: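 Mutant yeast screening strain plus compound; vehicle-treated cultures serve as the 0% inhibition reference.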

[15] = NCI Yeast Anticancer Drug Screen. Data for the wt2 strain (AID 169); conditions: S. cerevisiae wt2 strain growth inhibition, stronger effect = higher value
Method in brief: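 Compound exposure of yeast; growth compared with vehicle controls; inhibition reported.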

[16] = at 5.0 µM (retest, dose inferred, filed as 0.5)
[17] = at 50.0 µM (retest, dose inferred, filed as 5.0)

Measured: growth inhibition

O=C1c2ccccc2C(=O)c2cc(CCl)ccc21
inactive: [1]; at 33.0 µM 9% | [1]; at 100.0 µM 10% | [2]; at 1.2 µM 2% | [2]; at 3.7 µM 2% | [2]; at 11.0 µM 7% | [2]; at 33.0 µM 11% | [2]; at 100.0 µM 14% | [3]; [16] 29% | [3]; [17] 51% | [3]; at 50.0 µM 31.2% | [4]; at 1.2 µM 9% | [4]; at 3.7 µM 22% | [4]; at 11.0 µM 39% | [4]; at 33.0 µM 46% | [4]; at 100.0 µM 53%

O=c1ccc(=O)n(-c2ccccc2)[nH]1
79.4% (active) and -20.1% (inactive): [3]; at 50.0 µM
active: [5]; at 33.0 µM 79% | [5]; at 100.0 µM 97% | [6]; at 33.0 µM 71% | [6]; at 100.0 µM 95% | [7]; at 33.0 µM 75% | [7]; at 100.0 µM 87% | [8]; at 33.0 µM 70% | [8]; at 100.0 µM 97% | [9]; at 33.0 µM 82% | [9]; [17] 90% | [9]; at 100.0 µM 95% | [10]; at 33.0 µM 78% | [10]; [17] 95% | [10]; at 100.0 µM 98% | [11]; [17] 84% | [12]; at 33.0 µM 71% | [12]; at 100.0 µM 97% | [13]; [17] 79% | [14]; at 33.0 µM 83% | [14]; [17] 97% | [14]; at 100.0 µM 98% | [15]; at 100.0 µM 93% | [1]; at 33.0 µM 87% | [1]; at 100.0 µM 99% | [2]; at 33.0 µM 89% | [2]; at 100.0 µM 98% | [3]; [17] 95% | [4]; at 33.0 µM 84% | [4]; at 100.0 µM 94%
inactive: [5]; at 1.2 µM -29% | [5]; at 3.7 µM -11% | [5]; at 11.0 µM 17% | [6]; at 1.2 µM -16% | [6]; at 3.7 µM -10% | [6]; at 11.0 µM 29% | [7]; at 1.2 µM -24% | [7]; at 3.7 µM -5% | [7]; at 11.0 µM 38% | [8]; at 1.2 µM 0% | [8]; at 3.7 µM 19% | [8]; at 11.0 µM 35% | [9]; at 1.2 µM -14% | [9]; at 3.7 µM -3% | [9]; [16] 25% | [9]; at 11.0 µM 28% | [10]; at 1.2 µM -23% | [10]; at 3.7 µM -24% | [10]; [16] -17% | [10]; at 11.0 µM 2% | [11]; [16] 1% | [12]; at 1.2 µM 7% | [12]; at 3.7 µM 20% | [12]; at 11.0 µM 29% | [13]; [16] 18% | [13]; at 50.0 µM 58.5% and -14.5% | [14]; at 1.2 µM -13% | [14]; at 3.7 µM -23% | [14]; [16] 41% | [14]; at 11.0 µM 2% | [15]; at 1.2 µM -15% | [15]; at 3.7 µM -10% | [15]; at 11.0 µM 1% | [15]; at 33.0 µM 66% | [1]; at 1.2 µM -2% | [1]; at 3.7 µM -4% | [1]; at 11.0 µM 30% | [2]; at 1.2 µM 15% | [2]; at 3.7 µM 27% | [2]; at 11.0 µM 58% | [3]; [16] 38% | [4]; at 1.2 µM -20% | [4]; at 3.7 µM 3% | [4]; at 11.0 µM 47%
85.3% (active) and -33% (inactive): [9]; at 50.0 µM
85% (active) and -26.4% (inactive): [10]; at 50.0 µM
91.3% (active) and -13.6% (inactive): [11]; at 50.0 µM
86.2% (active) and -25.4% (inactive): [14]; at 50.0 µM

COc1oc(C(=O)NC2CCCCC2)c(-c2ccc(Cl)cc2)c1S(=O)(=O)c1ccccc1
inactive: [5]; at 1.2 µM -5% | [5]; at 3.7 µM 7% | [5]; at 11.0 µM 56% | [6]; at 1.2 µM -19% | [6]; at 3.7 µM -5% | [6]; at 11.0 µM 68% | [7]; at 1.2 µM -22% | [7]; at 3.7 µM -19% | [7]; at 11.0 µM -18% | [7]; at 33.0 µM -5% | [7]; at 100.0 µM -11% | [8]; at 1.2 µM -21% | [8]; at 3.7 µM -17% | [8]; at 11.0 µM 60% | [9]; at 1.2 µM -29% | [9]; at 3.7 µM -2% | [9]; [16] 64% | [9]; at 11.0 µM 48% | [10]; at 1.2 µM 1% | [10]; at 3.7 µM 3% | [10]; [16] 22% | [11]; [16] -10% | [12]; at 1.2 µM -1% | [12]; at 3.7 µM 0% | [12]; at 11.0 µM 30% | [13]; [16] 15% | [14]; at 1.2 µM -18% | [14]; at 3.7 µM -25% | [14]; [16] 8% | [14]; at 11.0 µM 47% | [15]; at 1.2 µM -1% | [15]; at 3.7 µM 22% | [1]; at 1.2 µM -20% | [1]; at 3.7 µM -7% | [1]; at 11.0 µM 41% | [2]; at 1.2 µM -4% | [2]; at 3.7 µM -1% | [2]; at 11.0 µM 52% | [3]; [16] 16% | [3]; at 50.0 µM 45.4% | [4]; at 1.2 µM -6% | [4]; at 3.7 µM -1% | [4]; at 11.0 µM 46%
active: [5]; at 33.0 µM 87% | [5]; at 100.0 µM 84% | [6]; at 33.0 µM 91% | [6]; at 100.0 µM 87% | [8]; at 33.0 µM 89% | [8]; at 100.0 µM 86% | [9]; at 33.0 µM 83% | [9]; [17] 92% | [9]; at 50.0 µM 75.1% | [9]; at 100.0 µM 78% | [10]; at 11.0 µM 70% | [10]; at 33.0 µM 92% | [10]; [17] 91% | [10]; at 50.0 µM 78.8% | [10]; at 100.0 µM 88% | [11]; [17] 88% | [11]; at 50.0 µM 78.2% | [12]; at 33.0 µM 91% | [12]; at 100.0 µM 83% | [13]; [17] 87% | [13]; at 50.0 µM 76.9% | [14]; at 33.0 µM 90% | [14]; [17] 88% | [14]; at 50.0 µM 72.5% | [14]; at 100.0 µM 84% | [15]; at 11.0 µM 89% | [15]; at 33.0 µM 91% | [15]; at 100.0 µM 82% | [1]; at 33.0 µM 84% | [1]; at 100.0 µM 81% | [2]; at 33.0 µM 89% | [2]; at 100.0 µM 84% | [3]; [17] 84% | [4]; at 33.0 µM 85% | [4]; at 100.0 µM 80%
